RXFP1 agonist: activates the human relaxin receptor RXFP1; HEK293T-RXFP1 cAMP TR-FRET, 30 min; response scale: percent of porcine relaxin response, buffer zero; Potency, µM (series often up to 57.5 µM), inactives show top-dose activation, hits mostly activators; 370,000 compounds, 0.3% hits; further: potency means the concentration at half of the fitted maximal effect; on the % scale 0 is the no-effect control and ±100 the full control effect; nearly all actives have a fitted effect of over 60% in size
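cAMP rise read by TR-FRET after 30 min, 37C compound exposure (up to 58 uM) in RXFP1-transfected HEK293 cells with Ro 20174 present. EC50 from Hill-equation fits, with 29 nM porcine relaxin as 100% and buffer as basal.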
RXFP1 antag: blocks the human relaxin receptor RXFP1 | Q9HBX9 | HEK293-RXFP1, relaxin-stimulated cAMP HTRF, 30 min; stronger effect = lower value | activity change, negative = inhibition, % at 57.5 µM | 350,000 compounds, 0.59% hits | AID 1259400;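 active means activity change of -60% or lower, but not beyond a set lower limit; inconclusive means change between -60% and -40%, or beyond the set limit; inactive means change above -40%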; further: on the % scale 0 is the no-effect control and ±100 the full control effect
GLP1R cytotox: cytotoxicity in counter-screen for GLP-1R inverse agonists. HEK293 cAMP-luciferase reporter cells, luminescence, 24 h. Potency, µM (highest dose often 38.3 µM), inactives show top-dose activity change, negative = inhibition, most hits filed as inhibitors. 410,000 compounds, 0.13% hits. AID 624418;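 further: loss of luciferase light is scored as toxicity; potency means the concentration at half of the fitted maximal effect; on the % scale 0 is the no-effect control and ±100 the full control effect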
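Here, cytotoxicity is scored as loss of luminescence. The MLSMR collection was tested on cells seeded in medium containing 10% Nu serum, with a 24 hr compound exposure preceded by 12 hours of culture.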
PTHR1 agonist: PTHR1 (human) receptor agonism; Q03431; HEK293 GP2 PTHR1 cells, GloSensor cAMP luminescence, 1 h; Potency, µM (doses to about 115 µM), for the others: at the top dose activation, most hits filed as activators; 410,000 compounds, 0.075% hits; AID 743266; further: potency means the concentration at half of the fitted maximal effect; nearly all actives have a fitted effect of over 55% in size
Target sequence (Q03431 whole entry, looked up): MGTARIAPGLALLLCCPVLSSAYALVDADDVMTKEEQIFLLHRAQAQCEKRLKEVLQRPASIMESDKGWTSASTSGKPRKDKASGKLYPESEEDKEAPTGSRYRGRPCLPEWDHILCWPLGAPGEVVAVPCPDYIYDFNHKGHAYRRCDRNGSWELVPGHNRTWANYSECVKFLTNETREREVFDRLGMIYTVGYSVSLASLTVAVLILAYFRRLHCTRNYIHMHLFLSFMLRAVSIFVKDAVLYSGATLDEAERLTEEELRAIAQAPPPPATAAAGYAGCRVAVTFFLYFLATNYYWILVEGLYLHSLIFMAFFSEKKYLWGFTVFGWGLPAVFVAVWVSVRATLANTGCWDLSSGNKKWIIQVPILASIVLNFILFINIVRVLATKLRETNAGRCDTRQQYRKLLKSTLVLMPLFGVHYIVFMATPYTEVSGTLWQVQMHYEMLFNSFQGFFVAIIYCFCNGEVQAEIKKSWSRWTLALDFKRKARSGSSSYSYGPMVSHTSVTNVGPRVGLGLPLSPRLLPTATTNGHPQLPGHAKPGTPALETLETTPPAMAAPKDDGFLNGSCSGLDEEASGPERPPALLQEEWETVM
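HEK-293-derived GP2 cells expressing PTHR1 and a GloSensor cAMP reporter, 3,000/well, plated overnight, given luciferin plus IBMX (each 0.5 mM as added) for 1 h at 37 °C, then compound for 1 h at 37 °C. Luminescence was read after 15 min at room temperature.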
TSHR antag: blocks TSH signaling through the human TSH receptor; 330,000 compounds, 0.2% hits; activity change, negative = inhibition, % at 11.5 µM; P16473; AID 504810; TSHR-expressing cells, TSH-stimulated cAMP HTRF, 2 h; stronger effect = lower value;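 active means activity change below a set negative limit, meaning inhibition stronger than a set level, cut at about -70% in these data; inconclusive means activity change between two set negative limits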; further: on the % scale 0 is the no-effect control and ±100 the full control effect
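TSHR-expressing cells were treated with compounds, then stimulated with TSH at EC80 (4nM final) for 2 hours at 37 deg C. Cellular cAMP was measured by HTRF competition between lysate cAMP and cAMP-d2 for a cryptate-labelled anti-cAMP antibody.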
NPSR antag: neuropeptide S receptor (human) antagonism, cAMP | CHO-NPSR cells, cAMP TR-FRET, antagonist mode | Potency, µM (titrated, usually from 38.3 µM), for inactives: at the top dose activity change, negative = inhibition, actives largely listed as inhibitors | Q6W5P4 | 220,000 compounds, 1% hits | AID 1461; further: potency means the concentration at half of the fitted maximal effect; on the % scale 0 is the no-effect control and ±100 the full control effect; nearly all actives have a fitted effect of over 50% in size
* marks the source's active call; other numbers are inactive results; i = inactive; ? = inconclusive; nt = no result given; ! = not confirmed by another sample; [ ] = dose if it differs, or a comment. The entries come from a sample that favours hits as a whole. Unless noted, the call rests on the fitted dose curve; in most records, active means well fitted curve in the direction sought with a large enough effect; inconclusive means small, poorly fitted or top-dose-only effect, or another doubt; inactive means no such curve, though single readings can be large; an effect the other way counts as inactive or inconclusive.

SMILES | RXFP1 agonist | RXFP1 antag | GLP1R cytotox | PTHR1 agonist | TSHR antag | NPSR antag
CC(C)NC(=S)N=Nc1c(O)[nH]c2ccc([N+](=O)[O-])cc12 | -1.0% | -0.1 | 2.51µM* | -25.1% | -7.9 | -42.8%
COC(=O)C1C(=O)c2c([nH]c(C(=O)OCC3CCCO3)c2C)CC1C (stereo not drawn) | 0.3% | -6.7 | 16.1% | -15.0% | 6.8 | 12.6µM*
CCOc1ccc2nc(N(CCCN(C)C)C(=O)c3ccc4c(c3)CCCC4)sc2c1 | 1.4% | -23.9 | ? | ? | 14.4 | nt
CC1CCCN(S(=O)(=O)c2ccc3c(c2)c(=O)nc2ccccn23)C1 (stereo not drawn) | ? | 6.4 | 7.9% | 21.1% | 9.4 | nt
CCOC(=O)c1c(CSc2nc(C)cc(C)c2C#N)n(C)c2cc(Br)c(OC(C)=O)cc12 | 1.0% | -1.7 | 19.4% | -4.6% | -3.2 | 2.9%
COc1ccc(NC(=S)NC(C)C(c2ccccc2)N2CCOCC2)cc1 (stereo not drawn) | 0.0% | 10.6 | -0.5% | i | 3.9 | 1.7%
Cc1ccc(-c2nc(N)sc2-c2ccccc2)cc1C | 1.9% | -83.8* | -11.1% | -5.4% | -18.2 | -42.6%
CNc1sc(C(=O)c2ccc(F)cc2)c(N)c1-c1nc2ccccc2s1 | 1.1% | -7.2 | 11.2µM* | -4.9%[57.5 µM] | -9.9 | ?
CC12CC3CC(C)(C1)CC(C(=O)N1CCCC1)(C3)C2 | 2.4% | -88.3* | 4.4% | i | 5.8 | nt
O=C(Nc1ccc(-c2nc3cc(Cl)ccc3c(=O)o2)cc1)c1ccco1 | 1.1% | -65.6* | 9.7% | i | -8.5 | 8.1%
CCCN1C(=O)/C(=C\C=C2/C=CN(CC)c3ccccc32)SC1=S | -9.3% | nt | -5.0% | -11.5% | 42.7 | 2µM*
Clc1cccc(-n2ncc3c(NC4CCCCCC4)ncnc32)c1 | 1.2% | -17.6 | -31.5% | -36.6% | nt | nt
CC1(Cc2ccc(OC(F)(F)F)cc2)C(=O)Nc2ccc(OC(F)(F)F)cc21 (stereo not drawn) | nt | nt | 13.0% | -51.8% | nt | nt
COc1cc(CN2C[C@@H](CO)O[C@@H](n3cnc4c(N5CCOCC5)ncnc43)C2)cc(OC)c1OC | nt | nt | 5.7% | -21.7% | nt | nt
NC1=NC[C@H](CC2CCCCC2)N1CCc1cc(C(F)(F)F)cc(C(F)(F)F)c1 | 0.0% | nt | -25.6% | 1.5% | -2.2 | 10µM*
COc1cccc2sc(N(CCCN(C)C)C(=O)c3ccc(S(=O)(=O)N4CCCc5ccccc54)cc3)nc12 | -3.5% | -87.7* | ? | -22.2% | 3.8 | nt
O=S(=O)(Nc1cccc(-c2ccc(N3CCCCCC3)nn2)c1)c1ccc(F)cc1 | 2.1% | -76.2*! | -10.8% | -87.6% | -83.1* | nt
CCOc1ccc(S(=O)(=O)NCC(c2ccco2)S(=O)(=O)c2cccs2)cc1 (stereo not drawn) | 1.2% | -6.0 | 4.5% | -16.5% | nt | nt
O=C(Nc1ccc(F)cc1F)c1cc(-c2ccc(Cl)cc2)on1 | 21.0% | nt | 1.7% | i | nt | nt
COc1cc2c(cc1NS(=O)(=O)c1cccc(C#N)c1)n(C)c(=O)n2C | 2.8% | -10.7 | 37.7% | -52.5% | nt | nt
COc1cc2ccccc2cc1C(=O)Nc1ccc2oc(-c3ccc(F)cc3Cl)nc2c1 | -0.5% | 4.4 | 2.4% | -5.0% | nt | nt
COC(=O)c1cc2oc3ccccc3c2n1CC(=O)Nc1ccc(N(C)C)cc1 | 6.6% | -3.2 | -2.8% | -10.9% | nt | nt
CCCC(=O)NC(c1ccccc1Cl)c1ccc2cccnc2c1O (stereo not drawn) | 1.4% | -81.7* | ? | ? | -2.4 | nt
Cc1nn(C(C)C)c(C)c1CN1CCC(C(=O)Nc2cccc(-c3cccc(F)c3)c2)CC1 | -0.3% | -82.0* | ? | -11.7% | 3.8 | nt
Cc1cccc(-n2c(-c3csc4ccccc34)n[nH]c2=S)c1 | 3.2% | -117.3* | 4.4% | -11.2% | -7.7 | -15.0%
SMILES | RXFP1 agonist | RXFP1 antag | GLP1R cytotox | PTHR1 agonist | TSHR antag | NPSR antag
COc1ccc(CNC(=O)CCC2N=C3c4ccccc4N=C(SCC(=O)NCC4CCCO4)N3C2=O)cc1 (stereo not drawn) | 16.4% | -10.4 | -1.5% | ? | 19.2 | nt
Nc1ncnc2n[nH]c(Nc3ccc(F)cc3)c12 | nt | nt | nt | nt | -15.2 | nt
CN(C)CCN(C(=O)c1ccc2ccccc2c1)c1nc2cc3c(cc2s1)OCCO3 | 1.4% | -27.9 | -6.5% | -8.5% | -10.0 | nt
CCCC(=O)O[C@]1(C(=O)COC(C)=O)CC[C@H]2[C@@H]3C[C@H](F)C4=CC(=O)C=C[C@]4(C)[C@@]3(F)[C@@H](O)C[C@@]21C | 2.9% | nt | 3.4% | -17.5% | -7.2 | 2.51µM*
COC(=O)c1scc(C#N)c1N/N=C(\C#N)S(=O)(=O)c1ccc(Cl)cc1 | 0.0% | -15.7 | ? | -27.8% | -30.3 | 10µM*
Cc1ccccc1OCCC(=O)OCC(=O)NC1CC1 | 1.5% | -1.1 | 23.0% | i | 1.9 | nt
O=S(=O)(Nc1cccc(-c2ccc(N3CCCCCC3)nn2)c1)c1ccc(C(F)(F)F)cc1 | 0.6% | -68.0* | -7.5% | i | -1.0 | nt
Cc1csc(N/N=C/c2ccc(O)c([N+](=O)[O-])c2)n1 | 0.1% | -8.2 | ? | -8.5% | -13.5 | 10µM*
O=C(Nc1ccccc1F)c1ccc2sc([C@H]3C[C@H](O)[C@@H](CO)O3)nc2c1 | nt | nt | 1.0% | -8.6% | nt | nt
COc1ccc(CCNC(=O)c2cc(Nc3cc(C)cc(C)c3)nc3ccccc23)cc1OC | -1.3% | nt | 2.9% | -43.3% | nt | nt
O=C(NCc1ccc(F)cc1)c1ccncc1 | -1.4% | 8.2 | 4.6% | i | -121.3* | nt
CC(OC(=O)c1ccc2c(c1)OCCO2)C(=O)NC1CCCCC1C (stereo not drawn) | -0.5% | -72.5* | -13.6% | -16.9% | -2.5 | nt
CCOC1(/N=C(\C)NS(=O)(=O)c2ccc(Cl)cc2)C(C)=CC(=O)C=C1C | -1.7% | -5.6 | 8.0% | i | -8.2 | 14.0%
CCCCn1c(NC(=O)c2ccco2)c(S(=O)(=O)c2ccc(C)cc2)c2nc3ccccc3nc21 | 20.1% | 3.5 | 52.3% | -26.8% | 5.1 | -47.1%
C#CCN(Cc1ccco1)C(=O)c1cc(COc2cccc3cccnc23)on1 | nt | 6.1 | 19.2% | -35.7% | nt | nt
Cc1ccc(S(=O)(=O)CC(=O)N(CCCN2CCOCC2)c2nc3c(F)cccc3s2)cc1 | 0.8% | ? | -18.4% | -3.3% | -0.3 | nt
COCCCNC(=O)c1cnc2c(-c3ccc(F)cc3)c(C)nn2c1C | 0.6% | -14.1 | -13.4% | i | nt | nt
Cc1ccc(/C=C2\Oc3c(ccc(O)c3CN3CCN(CCO)CC3)C2=O)cc1 | 12.1% | 4.6 | 385.4% | 6.5% | -5.3 | 10µM*
CCc1cccc(C)c1NC(=O)CSc1nc(-c2ccccc2F)nc2nc[nH]c12 | ? | -17.3 | -1.0% | i | 12.7 | -59.7%
O=c1[nH]c(SCc2n[nH]c(=S)n2-c2ccccc2)nc2sc3c(c12)CCC3 | 3.8% | -67.1* | 12.7% | ? | 6.3 | -10.9%[46.1 µM]
CC(C)(C)c1ccc(C(=O)/C(C#N)=C/c2cccs2)cc1 | 2.8% | -86.8* | -4.9% | -40.3% | 14.0 | 42.0%
C/C(CC(C)(C)C1CCCCC1)=N\NC(N)=S | -1.1% | -18.3 | -39.0% | 16.3%[57.5 µM] | ? | 3.16µM*
